Measured values reported in ChEMBL document CHEMBL2218924, “A broad activity screen in support of a chemogenomic map for kinase signalling research and drug discovery” (Biochem J, 2013).

Legend:
[1] = molecular target: T1, Serine/threonine-protein kinase BRSK1 (Homo sapiens) (UniProt Q8TDC3); conditions: at 1 µM
T1 sequence (whole entry): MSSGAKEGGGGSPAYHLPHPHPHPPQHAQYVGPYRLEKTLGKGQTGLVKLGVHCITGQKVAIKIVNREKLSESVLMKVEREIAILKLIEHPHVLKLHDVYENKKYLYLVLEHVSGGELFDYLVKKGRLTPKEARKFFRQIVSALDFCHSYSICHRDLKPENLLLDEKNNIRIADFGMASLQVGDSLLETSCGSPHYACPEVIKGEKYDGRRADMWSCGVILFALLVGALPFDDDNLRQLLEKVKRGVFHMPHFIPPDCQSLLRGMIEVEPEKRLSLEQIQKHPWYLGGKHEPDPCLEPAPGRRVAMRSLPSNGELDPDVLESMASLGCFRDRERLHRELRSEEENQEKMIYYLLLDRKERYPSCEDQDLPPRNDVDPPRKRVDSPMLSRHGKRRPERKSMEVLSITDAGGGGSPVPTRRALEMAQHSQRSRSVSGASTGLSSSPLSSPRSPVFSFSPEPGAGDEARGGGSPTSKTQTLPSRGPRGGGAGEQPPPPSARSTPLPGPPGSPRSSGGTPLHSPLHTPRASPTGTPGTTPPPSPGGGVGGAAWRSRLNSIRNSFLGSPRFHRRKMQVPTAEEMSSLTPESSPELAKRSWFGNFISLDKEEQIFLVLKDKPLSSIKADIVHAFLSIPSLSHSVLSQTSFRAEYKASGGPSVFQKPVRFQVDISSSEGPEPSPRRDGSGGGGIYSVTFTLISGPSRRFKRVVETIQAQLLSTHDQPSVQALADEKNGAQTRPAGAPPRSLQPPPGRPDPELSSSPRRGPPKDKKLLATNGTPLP

[2] = molecular target: T1, Serine/threonine-protein kinase BRSK1 (Homo sapiens); conditions: at 10 µM
[3] = molecular target: T2, Serine/threonine-protein kinase BRSK2 (Homo sapiens) (UniProt Q8IWQ3); conditions: at 1 µM
T2 sequence (whole entry): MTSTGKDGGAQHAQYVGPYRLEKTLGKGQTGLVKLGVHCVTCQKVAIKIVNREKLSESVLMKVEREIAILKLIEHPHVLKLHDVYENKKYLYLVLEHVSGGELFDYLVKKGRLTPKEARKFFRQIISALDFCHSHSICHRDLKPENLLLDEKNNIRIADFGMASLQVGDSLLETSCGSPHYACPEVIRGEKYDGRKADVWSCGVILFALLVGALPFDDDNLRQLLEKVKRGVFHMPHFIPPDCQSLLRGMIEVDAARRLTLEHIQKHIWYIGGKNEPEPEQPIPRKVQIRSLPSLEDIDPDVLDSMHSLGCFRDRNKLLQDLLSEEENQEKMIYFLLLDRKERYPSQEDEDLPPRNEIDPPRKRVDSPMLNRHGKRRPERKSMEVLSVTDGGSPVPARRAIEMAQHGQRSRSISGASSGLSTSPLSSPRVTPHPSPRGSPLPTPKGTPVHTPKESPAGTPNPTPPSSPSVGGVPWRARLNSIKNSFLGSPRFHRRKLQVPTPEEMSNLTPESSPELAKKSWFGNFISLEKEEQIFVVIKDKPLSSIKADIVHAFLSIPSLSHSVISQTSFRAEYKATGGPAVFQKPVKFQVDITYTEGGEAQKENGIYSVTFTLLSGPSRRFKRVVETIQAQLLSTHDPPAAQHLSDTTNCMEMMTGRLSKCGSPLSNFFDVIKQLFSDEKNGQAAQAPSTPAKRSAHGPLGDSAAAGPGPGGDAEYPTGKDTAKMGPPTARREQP

[4] = molecular target: T2, Serine/threonine-protein kinase BRSK2 (Homo sapiens); conditions: at 10 µM
[5] = molecular target: T3, Cyclin-dependent kinase 2/cyclin A (Homo sapiens) (UniProt P24941+P20248+P78396); conditions: at 10 µM
[6] = molecular target: T4, Cyclin-dependent kinase 1/cyclin B1 (Homo sapiens) (UniProt P06493+P14635); conditions: at 10 µM
[7] = molecular target: T3, Cyclin-dependent kinase 2/cyclin A (Homo sapiens); conditions: at 1 µM
[8] = molecular target: T5, Cyclin-dependent kinase 2/cyclin E (Homo sapiens) (UniProt P24864+P24941+O96020); conditions: at 1 µM
[9] = molecular target: T5, Cyclin-dependent kinase 2/cyclin E (Homo sapiens); conditions: at 10 µM
[10] = molecular target: T4, Cyclin-dependent kinase 1/cyclin B1 (Homo sapiens); conditions: at 1 µM

T4 sequence (P06493 whole entry, looked up): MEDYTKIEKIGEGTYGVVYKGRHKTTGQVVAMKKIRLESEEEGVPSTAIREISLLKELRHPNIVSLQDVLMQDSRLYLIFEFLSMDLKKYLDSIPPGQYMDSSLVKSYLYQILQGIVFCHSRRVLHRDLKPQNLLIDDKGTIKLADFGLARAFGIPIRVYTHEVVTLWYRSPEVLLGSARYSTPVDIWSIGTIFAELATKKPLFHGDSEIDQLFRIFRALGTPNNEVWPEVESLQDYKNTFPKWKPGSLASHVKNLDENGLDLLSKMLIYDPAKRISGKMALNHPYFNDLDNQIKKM
T4 sequence (P14635 whole entry, looked up): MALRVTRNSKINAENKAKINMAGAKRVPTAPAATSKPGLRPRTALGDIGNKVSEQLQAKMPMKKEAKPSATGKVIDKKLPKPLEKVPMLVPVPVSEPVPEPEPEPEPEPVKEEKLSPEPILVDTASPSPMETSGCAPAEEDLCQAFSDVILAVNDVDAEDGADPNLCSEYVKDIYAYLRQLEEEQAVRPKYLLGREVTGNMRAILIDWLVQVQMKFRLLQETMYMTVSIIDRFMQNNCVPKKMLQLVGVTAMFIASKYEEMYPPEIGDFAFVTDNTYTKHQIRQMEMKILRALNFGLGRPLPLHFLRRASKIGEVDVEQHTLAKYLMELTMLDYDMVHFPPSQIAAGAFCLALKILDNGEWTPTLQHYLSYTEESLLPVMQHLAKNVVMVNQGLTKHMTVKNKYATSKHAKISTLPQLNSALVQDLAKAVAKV

| SMILES | residual activity [1] [%] | residual activity [2] [%] | residual activity [3] [%] | residual activity [4] [%] | residual activity [5] [%] | residual activity [6] [%] | residual activity [7] [%] | residual activity [8] [%] | residual activity [9] [%] | residual activity [10] [%] |
| --- | --- | --- | --- | --- | --- | --- | --- | --- | --- | --- |
| COc1ccc(Cl)cc1NC(=O)Nc1cc(C)nc2ccccc12 | 60 | 64 | 77 | 100 | 88 |  |  |  |  |  |
| CC(C)N(CCC(=O)c1ccc2ccccc2c1)Cc1ccccc1 | 87 |  |  |  |  |  |  |  |  |  |
| CCN(CC)CCNC(=O)c1c(C)[nH]c(/C=C2\C(=O)Nc3ccc(Cl)cc32)c1C | 6 | 9 | 29 | 10 | 69 | 57 | 134 | 98 | 65 |  |
| Oc1cccc(-c2nc(N3CCOCC3)c3oc4ncccc4c3n2)c1 | 95 | 84 | 96 | 100 | 93 |  | 129 |  |  |  |
| O=c1cc(N2CCNCC2)oc2c(-c3ccccc3)cccc12 | 70 | 74 | 98 | 95 | 87 | 102 | 125 |  | 103 | 104 |
| O=S(=O)(NCCNC/C=C/c1ccc(Br)cc1)c1cccc2cnccc12 | 80 | 53 |  |  |  |  |  |  |  |  |
| Nc1nc(Nc2ccc(S(N)(=O)=O)cc2)nn1C(=O)c1c(F)cccc1F | 55 | 12 | 40 | 15 | 1 | 0 | -1 | 2 | -1 | 1 |
| O=C1NC(=O)C(c2cn(CCCn3ccnc3)c3ccccc23)=C1Nc1ccccc1 | 59 | 75 |  |  | 21 |  | 103 | 76 | 24 |  |
| Nc1n[nH]c2nc3ccccc3nc12 | 80 | 48 |  |  | 44 | 59 | 86 | 83 | 46 | 96 |
| Cn1sc(=O)n(Cc2ccccc2)c1=O | 86 | 83 |  |  | 79 |  | 79 | 96 | 95 |  |
| Nc1ncnc2c1c(-c1ccc(Oc3ccccc3)cc1)cn2C1CCCC1 | 17 |  | 63 | 61 | 72 | 85 | 113 | 94 | 79 | 104 |
| N#C/C(=C\c1ccc(O)c(O)c1)C(=O)NCc1ccccc1 |  |  |  |  | 85 |  |  |  |  |  |
| CSc1nc(-c2ccc(F)cc2)c(-c2ccnc(NC(C)c3ccccc3)c2)[nH]1 (stereo unspecified) | 100 | 55 |  |  | 80 | 86 |  | 96 | 86 | 98 |
| CCOC(=O)c1c(C)[nH]c(/C=C2\C(=O)Nc3ccccc32)c1C |  |  |  |  | 100 |  | 140 | 99 | 95 |  |
| O=c1c(-c2ccc(F)cc2)c(-c2ccncc2)[nH]n1-c1ccc(Cl)cc1 | 100 | 59 |  | 76 |  |  | 99 |  | 102 |  |
| CCCCc1c(-c2ccc(OC)cc2)[nH]c2nccnc12 |  |  | 104 |  | 25 | 26 | 48 | 30 | 46 | 31 |
| COc1ccc(CNC(=O)Nc2ncc([N+](=O)[O-])s2)cc1 |  |  |  |  | 79 |  | 78 |  |  |  |
| O=C1Cc2c([nH]c3ccc([N+](=O)[O-])cc23)-c2ccccc2N1 |  |  | 32 | 20 | 10 | 23 | 14 |  | 11 | 47 |
| Nc1nccc(-c2c(-c3ccc(F)cc3)ncn2C2CCNCC2)n1 |  |  | 128 | 82 | 77 |  | 79 |  |  | 115 |
| O=C1Cc2c([nH]c3ccc(Br)cc23)-c2ccccc2N1 | 64 | 37 |  |  |  | 9 |  | 36 | 2 | 52 |

| SMILES | residual activity [1] [%] | residual activity [2] [%] | residual activity [3] [%] | residual activity [4] [%] | residual activity [5] [%] | residual activity [6] [%] | residual activity [7] [%] | residual activity [8] [%] | residual activity [9] [%] | residual activity [10] [%] |
| --- | --- | --- | --- | --- | --- | --- | --- | --- | --- | --- |
| CN([C@@H](Cc1ccc(OS(=O)(=O)c2cccc3cnccc23)cc1)C(=O)N1CCN(c2ccccc2)CC1)S(=O)(=O)c1cccc2cnccc12 |  | 74 |  | 79 | 98 |  |  |  |  |  |
| NCCNc1ncc(C(N)=O)c(Nc2cccc(C(F)(F)F)c2)n1 |  |  |  |  | 65 | 43 | 131 |  | 47 |  |
| COc1cc2c(cc1OC)-c1n[nH]c(Nc3cccc(F)c3)c1C2 |  |  | 104 |  |  | 103 |  | 98 | 68 | 114 |
| COc1cc2ncnc(Nc3cccc(Cl)c3)c2cc1OC | 14 | 17 |  |  |  |  | 138 | 109 | 105 |  |
| O=S(=O)(c1cccc2cnccc12)N1CCCNCC1 |  | 84 |  | 80 |  |  |  |  |  |  |
| N#Cc1c(NC(=O)c2cccc3ccccc23)sc2c1CCCC2 |  |  |  | 90 | 90 |  | 96 | 96 | 94 |  |
| COc1ccc(-c2cnc3c(-c4ccsc4)cnn3c2)cc1 |  |  |  |  |  |  |  | 99 | 96 |  |
| O=C(Nc1ccc(Cl)cc1)c1ccccc1NCc1ccncc1 |  | 126 |  |  |  |  | 126 |  |  |  |
| O=C1Nc2ccccc2/C1=C\c1c(Cl)[nH]c2ccccc12 |  | 46 |  |  | 57 | 68 | 83 | 82 | 58 |  |
| O=C(Nc1nc2ccccc2n1CCN1CCOCC1)c1cccc([N+](=O)[O-])c1 | 83 | 78 |  |  |  | 103 |  | 106 | 104 | 114 |
| COc1ccc(COc2ccc(Cc3cnc(N)nc3N)cc2OC)cc1 |  |  | 99 | 115 |  | 109 |  |  |  |  |
| NC(=O)c1cccc(-c2cc(Nc3ccc(OC(F)(F)F)cc3)ncn2)c1 |  |  |  |  | 94 |  | 139 |  |  |  |
| O=C1NC(=O)C(c2cn(CCCO)c3ncccc23)=C1c1cnccn1 | 94 | 84 |  | 74 | 59 | 63 | 84 | 87 | 64 | 72 |
| c1ccc(-c2cnc(Nc3ccc(OCCN4CCCC4)cc3)s2)cc1 | 46 | 42 |  |  | 70 | 62 | 147 |  |  | 113 |
| Fc1ccc(-c2nc3n(c2-c2ccncc2)CCS3)cc1 | 99 | 100 |  |  | 89 | 95 | 83 |  | 94 | 100 |
| COc1cc2nccc(Oc3ccc(NC(=O)Nc4cc(C)on4)c(Cl)c3)c2cc1OC | 65 | 46 |  |  | 99 |  | 106 |  |  |  |
| CCN1/C(=C/C(C)=O)Sc2ccc(OC)cc21 |  |  |  |  |  |  |  | 81 | 76 |  |
| CCCCc1c(-c2ccc(O)cc2)[nH]c2nccnc12 | 88 | 88 |  |  |  | 18 |  | 20 | 16 | 29 |
